Laboratory results as given in PMC7862700, “An all-to-all approach to the identification of sequence-specific readers for epigenetic DNA modifications on cytosine”.

Legend:
Test in all cases: DAPPL (digital affinity profiling via proximity ligation, sequencing); 10 mM Tris-HCl pH 7.5, 50 mM NaCl, 1 mM DTT, 4% glycerol, room temperature, 30 min; GST-TFs on glutathione beads, 16-mer random dsDNA library, 0.1% formaldehyde crosslink after washing; high values mean tight binding
FEV = molecular target: T1, FEV (Homo sapiens, UniProt Q99581 1-238); conditions: protein: recombinant; tags: N-terminal GST; dsDNA, one strand shown
T1 sequence: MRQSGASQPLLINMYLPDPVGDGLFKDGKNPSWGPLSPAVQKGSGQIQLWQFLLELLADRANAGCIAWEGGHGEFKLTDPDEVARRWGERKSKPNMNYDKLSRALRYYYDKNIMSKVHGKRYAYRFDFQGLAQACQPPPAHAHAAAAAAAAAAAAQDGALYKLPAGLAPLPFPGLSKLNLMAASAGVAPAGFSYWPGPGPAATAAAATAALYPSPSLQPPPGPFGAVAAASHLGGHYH
Summary of the method: (§1)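 Human transcription factors fused to GST were expressed in yeast, captured on glutathione beads, given DNA barcodes and pooled with a GST-only negative control. Pools were incubated with 200 nmole of a 16-mer random double-stranded DNA library in Tris/NaCl/DTT/glycerol buffer at room temperature for 30 min. They were then washed, crosslinked with 0.1% formaldehyde, proximity-ligated (BsaI/T4 ligase, 1 h, 37 °C), PCR-amplified and sequenced on an Illumina NextSeq500. Binding signal is each 6-mer's read frequency for a factor divided by its frequency for the GST control.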

ETV5 = ETV5 (Homo sapiens, UniProt P41161 1-510); conditions: protein: recombinant; tags: N-terminal GST; dsDNA, one strand shown
Summary of the method: as §1

HSF1 = HSF1 (Homo sapiens, UniProt Q00613 1-529); conditions: protein: recombinant; tags: N-terminal GST; chain copies: 3; dsDNA, one strand shown
Summary of the method: as §1

SPIC = molecular target: T2, SPIC (Homo sapiens, UniProt Q8N5J4 1-248); conditions: protein: recombinant; tags: N-terminal GST; dsDNA, one strand shown
T2 sequence: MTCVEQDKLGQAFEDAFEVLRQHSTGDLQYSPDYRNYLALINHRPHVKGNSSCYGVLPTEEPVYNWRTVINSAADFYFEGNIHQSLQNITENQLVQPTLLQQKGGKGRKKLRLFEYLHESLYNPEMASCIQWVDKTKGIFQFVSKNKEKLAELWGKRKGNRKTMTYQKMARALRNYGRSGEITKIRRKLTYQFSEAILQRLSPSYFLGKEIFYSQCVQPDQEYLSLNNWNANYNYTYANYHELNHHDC
Summary of the method: as §1

ELF4 = ELF4 (Homo sapiens, UniProt Q99607 1-663); conditions: protein: recombinant; tags: N-terminal GST; dsDNA, one strand shown
Summary of the method: as §1

ELK4 = molecular target: T3, ELK4 (Homo sapiens, UniProt P28324-2 1-405); conditions: protein: recombinant; tags: N-terminal GST; dsDNA, one strand shown
T3 sequence: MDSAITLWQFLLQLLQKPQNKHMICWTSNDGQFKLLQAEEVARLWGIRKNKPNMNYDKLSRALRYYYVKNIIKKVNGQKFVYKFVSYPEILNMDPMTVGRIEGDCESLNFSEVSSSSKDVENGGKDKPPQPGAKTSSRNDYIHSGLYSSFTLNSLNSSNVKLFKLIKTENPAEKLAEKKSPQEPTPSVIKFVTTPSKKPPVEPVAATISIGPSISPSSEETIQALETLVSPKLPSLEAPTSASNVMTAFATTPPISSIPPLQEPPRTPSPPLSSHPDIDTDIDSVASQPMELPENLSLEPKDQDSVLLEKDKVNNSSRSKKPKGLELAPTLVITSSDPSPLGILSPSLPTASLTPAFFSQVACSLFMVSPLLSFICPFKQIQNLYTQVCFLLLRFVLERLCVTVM
Summary of the method: as §1

ETV2 = molecular target: T4, ETV2 (Homo sapiens, UniProt O00321 1-342); conditions: protein: recombinant; tags: N-terminal GST; dsDNA, one strand shown
T4 sequence: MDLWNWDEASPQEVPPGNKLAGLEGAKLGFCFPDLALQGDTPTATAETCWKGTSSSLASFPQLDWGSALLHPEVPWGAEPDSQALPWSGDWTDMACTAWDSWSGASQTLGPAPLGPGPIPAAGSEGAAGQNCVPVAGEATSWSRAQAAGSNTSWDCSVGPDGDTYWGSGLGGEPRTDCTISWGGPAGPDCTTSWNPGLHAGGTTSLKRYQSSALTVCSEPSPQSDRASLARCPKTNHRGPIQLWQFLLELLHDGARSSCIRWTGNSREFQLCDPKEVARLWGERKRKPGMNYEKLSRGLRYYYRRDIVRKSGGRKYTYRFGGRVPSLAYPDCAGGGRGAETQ
Summary of the method: as §1

ELF3 = molecular target: T5, ELF3 (Homo sapiens, UniProt P78545 1-371); conditions: protein: recombinant; tags: N-terminal GST; dsDNA, one strand shown
T5 sequence: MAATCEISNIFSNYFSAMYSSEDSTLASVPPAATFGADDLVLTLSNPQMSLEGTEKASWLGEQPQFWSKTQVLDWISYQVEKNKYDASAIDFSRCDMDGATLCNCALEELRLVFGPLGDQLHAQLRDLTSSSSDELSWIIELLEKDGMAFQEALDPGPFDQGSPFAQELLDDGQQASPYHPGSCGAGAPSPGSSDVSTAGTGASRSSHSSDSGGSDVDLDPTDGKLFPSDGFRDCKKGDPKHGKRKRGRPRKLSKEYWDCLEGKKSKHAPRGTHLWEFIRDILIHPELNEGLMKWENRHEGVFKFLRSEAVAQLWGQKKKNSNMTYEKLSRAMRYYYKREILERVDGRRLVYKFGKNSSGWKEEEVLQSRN
Summary of the method: as §1

CRX = CRX (Homo sapiens, UniProt O43186 1-299); conditions: protein: recombinant; tags: N-terminal GST; dsDNA, one strand shown
Summary of the method: as §1

ETV1 = ETV1 (Homo sapiens, UniProt P50549 1-477); conditions: protein: recombinant; tags: N-terminal GST; dsDNA, one strand shown
Summary of the method: as §1

ERF = molecular target: T6, ERF (Homo sapiens, UniProt P50548 1-548); conditions: protein: recombinant; tags: N-terminal GST; dsDNA, one strand shown
T6 sequence: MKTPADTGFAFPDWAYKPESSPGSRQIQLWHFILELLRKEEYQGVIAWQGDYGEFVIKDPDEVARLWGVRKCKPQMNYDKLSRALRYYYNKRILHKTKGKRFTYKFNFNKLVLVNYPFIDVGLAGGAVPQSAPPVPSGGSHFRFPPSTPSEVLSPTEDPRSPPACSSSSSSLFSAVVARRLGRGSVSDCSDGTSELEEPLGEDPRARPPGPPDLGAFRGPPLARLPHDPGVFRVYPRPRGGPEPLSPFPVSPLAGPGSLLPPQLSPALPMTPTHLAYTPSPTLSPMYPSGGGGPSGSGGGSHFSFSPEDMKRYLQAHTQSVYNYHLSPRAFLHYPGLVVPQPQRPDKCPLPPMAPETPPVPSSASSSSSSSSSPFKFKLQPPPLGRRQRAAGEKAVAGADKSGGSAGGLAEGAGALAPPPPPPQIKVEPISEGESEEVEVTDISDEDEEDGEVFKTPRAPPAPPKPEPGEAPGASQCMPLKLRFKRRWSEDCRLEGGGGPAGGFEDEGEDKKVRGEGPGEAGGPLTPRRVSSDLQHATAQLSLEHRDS
Summary of the method: as §1

ETV3L = molecular target: T7, ETV3L (Homo sapiens, UniProt Q6ZN32 1-361); conditions: protein: recombinant; tags: N-terminal GST; dsDNA, one strand shown
T7 sequence: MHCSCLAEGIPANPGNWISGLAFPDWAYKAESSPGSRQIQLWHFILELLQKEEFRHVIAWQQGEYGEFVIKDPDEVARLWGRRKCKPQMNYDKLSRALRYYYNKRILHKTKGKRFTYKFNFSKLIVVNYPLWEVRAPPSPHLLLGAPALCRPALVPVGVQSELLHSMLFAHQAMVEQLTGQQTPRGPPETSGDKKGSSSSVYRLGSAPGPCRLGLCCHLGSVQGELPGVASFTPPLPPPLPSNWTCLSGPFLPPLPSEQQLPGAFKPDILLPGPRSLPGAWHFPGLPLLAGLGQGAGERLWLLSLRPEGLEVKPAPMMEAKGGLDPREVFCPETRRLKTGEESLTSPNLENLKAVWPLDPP
Summary of the method: as §1

ETS2 = molecular target: T8, ETS2 (Homo sapiens, UniProt P15036 1-469); conditions: protein: recombinant; tags: N-terminal GST; dsDNA, one strand shown
T8 sequence: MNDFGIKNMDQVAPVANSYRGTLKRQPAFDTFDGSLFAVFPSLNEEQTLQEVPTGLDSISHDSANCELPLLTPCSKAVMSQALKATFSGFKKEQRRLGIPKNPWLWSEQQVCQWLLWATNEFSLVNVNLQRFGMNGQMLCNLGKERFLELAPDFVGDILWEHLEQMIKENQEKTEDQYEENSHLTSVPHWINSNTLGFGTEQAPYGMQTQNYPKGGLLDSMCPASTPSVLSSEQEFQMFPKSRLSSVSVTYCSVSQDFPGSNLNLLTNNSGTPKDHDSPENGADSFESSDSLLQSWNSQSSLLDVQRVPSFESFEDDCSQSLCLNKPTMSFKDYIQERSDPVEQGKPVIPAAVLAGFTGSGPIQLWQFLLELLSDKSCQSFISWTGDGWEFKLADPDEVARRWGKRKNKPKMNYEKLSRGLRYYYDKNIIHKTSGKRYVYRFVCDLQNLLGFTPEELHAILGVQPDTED
Summary of the method: as §1

SPDEF = molecular target: T9, SPDEF (Homo sapiens, UniProt O95238 1-335); conditions: protein: recombinant; tags: N-terminal GST; dsDNA, one strand shown
T9 sequence: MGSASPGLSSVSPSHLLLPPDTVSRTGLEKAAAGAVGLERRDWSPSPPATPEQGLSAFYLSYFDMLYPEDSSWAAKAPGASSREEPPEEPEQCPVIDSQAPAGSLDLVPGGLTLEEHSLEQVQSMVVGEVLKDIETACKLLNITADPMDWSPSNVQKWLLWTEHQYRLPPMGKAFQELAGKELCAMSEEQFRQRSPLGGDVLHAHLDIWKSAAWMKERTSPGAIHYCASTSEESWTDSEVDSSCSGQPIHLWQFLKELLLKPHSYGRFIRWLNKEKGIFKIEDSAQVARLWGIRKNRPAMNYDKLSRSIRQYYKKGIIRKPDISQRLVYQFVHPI
Summary of the method: as §1

ETV7 = molecular target: T10, ETV7 (Homo sapiens, UniProt Q9Y603 1-341); conditions: protein: recombinant; tags: N-terminal GST; dsDNA, one strand shown
T10 sequence: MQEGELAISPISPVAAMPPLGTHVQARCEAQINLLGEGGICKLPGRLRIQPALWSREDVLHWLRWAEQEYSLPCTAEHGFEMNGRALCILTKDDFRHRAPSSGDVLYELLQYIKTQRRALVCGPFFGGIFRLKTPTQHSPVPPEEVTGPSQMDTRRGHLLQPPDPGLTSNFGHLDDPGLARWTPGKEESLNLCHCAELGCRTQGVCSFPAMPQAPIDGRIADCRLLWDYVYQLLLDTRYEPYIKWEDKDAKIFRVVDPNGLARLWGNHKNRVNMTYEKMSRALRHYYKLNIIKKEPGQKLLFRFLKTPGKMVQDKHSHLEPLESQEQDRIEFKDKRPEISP
Summary of the method: as §1

ELF5 = molecular target: T11, ELF5 (Homo sapiens, UniProt Q9UKW6-2 1-255); conditions: protein: recombinant; tags: N-terminal GST; dsDNA, one strand shown
T11 sequence: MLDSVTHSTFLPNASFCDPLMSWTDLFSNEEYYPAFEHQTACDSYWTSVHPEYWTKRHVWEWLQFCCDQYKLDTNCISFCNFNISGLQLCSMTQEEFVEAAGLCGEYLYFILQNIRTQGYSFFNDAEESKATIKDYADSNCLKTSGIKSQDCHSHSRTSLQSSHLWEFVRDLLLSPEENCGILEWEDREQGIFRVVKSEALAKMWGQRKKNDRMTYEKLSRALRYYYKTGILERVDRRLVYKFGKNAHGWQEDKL
Summary of the method: as §1

ETV3 = molecular target: T12, ETV3 (Homo sapiens, UniProt P41162-2 1-143); conditions: protein: recombinant; tags: N-terminal GST; dsDNA, one strand shown
T12 sequence: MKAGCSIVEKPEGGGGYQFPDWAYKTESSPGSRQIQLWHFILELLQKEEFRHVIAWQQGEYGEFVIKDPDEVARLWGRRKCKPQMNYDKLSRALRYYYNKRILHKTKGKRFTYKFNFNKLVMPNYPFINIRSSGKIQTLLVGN
Summary of the method: as §1

ETV6 = ETV6 (Homo sapiens, UniProt P41212 1-452); conditions: protein: recombinant; tags: N-terminal GST; dsDNA, one strand shown
Summary of the method: as §1

CRX, sequence (O43186 whole entry): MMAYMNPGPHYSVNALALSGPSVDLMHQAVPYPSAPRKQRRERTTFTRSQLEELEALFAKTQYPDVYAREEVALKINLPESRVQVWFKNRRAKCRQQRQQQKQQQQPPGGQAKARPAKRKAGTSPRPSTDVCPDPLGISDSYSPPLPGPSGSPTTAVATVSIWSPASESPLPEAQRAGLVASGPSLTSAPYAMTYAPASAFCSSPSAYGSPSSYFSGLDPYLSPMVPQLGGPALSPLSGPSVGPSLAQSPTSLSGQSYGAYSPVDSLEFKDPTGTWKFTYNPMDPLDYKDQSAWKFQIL
ETV6, sequence (P41212 whole entry): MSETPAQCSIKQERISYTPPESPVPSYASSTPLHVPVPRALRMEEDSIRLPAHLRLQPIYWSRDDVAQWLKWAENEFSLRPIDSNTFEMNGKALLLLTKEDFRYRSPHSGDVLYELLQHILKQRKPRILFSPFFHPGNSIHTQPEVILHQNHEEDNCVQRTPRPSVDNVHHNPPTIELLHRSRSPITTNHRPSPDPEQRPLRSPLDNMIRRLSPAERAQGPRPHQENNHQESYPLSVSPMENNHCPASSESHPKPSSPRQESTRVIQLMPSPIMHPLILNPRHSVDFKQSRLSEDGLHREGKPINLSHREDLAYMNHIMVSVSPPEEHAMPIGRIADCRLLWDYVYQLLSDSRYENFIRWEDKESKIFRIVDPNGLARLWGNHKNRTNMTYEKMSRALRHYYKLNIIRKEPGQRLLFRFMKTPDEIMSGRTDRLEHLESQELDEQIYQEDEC
ELF4, sequence (Q99607 whole entry): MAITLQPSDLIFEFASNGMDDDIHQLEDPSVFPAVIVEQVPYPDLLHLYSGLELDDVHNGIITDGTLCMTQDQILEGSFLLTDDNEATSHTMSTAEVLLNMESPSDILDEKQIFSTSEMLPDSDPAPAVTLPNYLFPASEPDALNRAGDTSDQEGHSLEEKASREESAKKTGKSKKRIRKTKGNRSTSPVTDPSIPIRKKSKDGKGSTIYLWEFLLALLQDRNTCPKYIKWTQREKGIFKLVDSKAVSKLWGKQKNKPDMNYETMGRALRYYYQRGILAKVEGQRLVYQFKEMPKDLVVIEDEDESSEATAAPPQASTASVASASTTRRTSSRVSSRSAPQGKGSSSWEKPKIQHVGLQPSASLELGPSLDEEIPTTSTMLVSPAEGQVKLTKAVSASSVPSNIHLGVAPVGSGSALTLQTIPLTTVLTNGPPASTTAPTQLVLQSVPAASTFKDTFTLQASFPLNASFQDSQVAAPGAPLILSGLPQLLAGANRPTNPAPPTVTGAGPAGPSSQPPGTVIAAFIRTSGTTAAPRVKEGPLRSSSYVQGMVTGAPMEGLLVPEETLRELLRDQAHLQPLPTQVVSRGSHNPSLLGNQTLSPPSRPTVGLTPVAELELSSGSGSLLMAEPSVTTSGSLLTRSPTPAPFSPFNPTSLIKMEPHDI
HSF1, sequence (Q00613 whole entry): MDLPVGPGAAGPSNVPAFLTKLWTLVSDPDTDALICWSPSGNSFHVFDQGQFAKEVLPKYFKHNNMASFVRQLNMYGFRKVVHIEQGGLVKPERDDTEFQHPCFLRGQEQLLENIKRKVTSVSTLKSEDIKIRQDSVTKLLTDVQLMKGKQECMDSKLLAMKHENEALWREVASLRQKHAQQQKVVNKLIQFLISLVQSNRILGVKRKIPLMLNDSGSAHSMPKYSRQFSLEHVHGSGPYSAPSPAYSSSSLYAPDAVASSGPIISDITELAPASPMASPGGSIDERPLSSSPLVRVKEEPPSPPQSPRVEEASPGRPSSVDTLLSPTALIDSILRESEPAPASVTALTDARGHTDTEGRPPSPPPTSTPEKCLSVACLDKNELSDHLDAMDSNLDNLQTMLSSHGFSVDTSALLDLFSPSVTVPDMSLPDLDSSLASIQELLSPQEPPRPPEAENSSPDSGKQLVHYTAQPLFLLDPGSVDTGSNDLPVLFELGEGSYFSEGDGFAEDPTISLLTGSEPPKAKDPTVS
ETV1, sequence (P50549 whole entry): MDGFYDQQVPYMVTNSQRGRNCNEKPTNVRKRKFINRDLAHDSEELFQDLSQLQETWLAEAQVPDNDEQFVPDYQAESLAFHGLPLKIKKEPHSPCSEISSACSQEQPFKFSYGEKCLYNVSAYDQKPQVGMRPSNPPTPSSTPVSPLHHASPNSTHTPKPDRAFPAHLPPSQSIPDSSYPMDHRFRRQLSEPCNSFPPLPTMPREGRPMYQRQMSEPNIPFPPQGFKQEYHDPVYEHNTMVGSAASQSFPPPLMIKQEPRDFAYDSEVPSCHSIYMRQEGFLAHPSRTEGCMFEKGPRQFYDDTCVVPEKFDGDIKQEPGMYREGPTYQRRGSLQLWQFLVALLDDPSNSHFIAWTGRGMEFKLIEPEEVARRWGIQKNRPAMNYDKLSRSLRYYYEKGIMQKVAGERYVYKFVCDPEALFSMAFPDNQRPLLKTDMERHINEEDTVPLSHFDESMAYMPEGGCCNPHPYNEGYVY
ETV5, sequence (P41161 whole entry): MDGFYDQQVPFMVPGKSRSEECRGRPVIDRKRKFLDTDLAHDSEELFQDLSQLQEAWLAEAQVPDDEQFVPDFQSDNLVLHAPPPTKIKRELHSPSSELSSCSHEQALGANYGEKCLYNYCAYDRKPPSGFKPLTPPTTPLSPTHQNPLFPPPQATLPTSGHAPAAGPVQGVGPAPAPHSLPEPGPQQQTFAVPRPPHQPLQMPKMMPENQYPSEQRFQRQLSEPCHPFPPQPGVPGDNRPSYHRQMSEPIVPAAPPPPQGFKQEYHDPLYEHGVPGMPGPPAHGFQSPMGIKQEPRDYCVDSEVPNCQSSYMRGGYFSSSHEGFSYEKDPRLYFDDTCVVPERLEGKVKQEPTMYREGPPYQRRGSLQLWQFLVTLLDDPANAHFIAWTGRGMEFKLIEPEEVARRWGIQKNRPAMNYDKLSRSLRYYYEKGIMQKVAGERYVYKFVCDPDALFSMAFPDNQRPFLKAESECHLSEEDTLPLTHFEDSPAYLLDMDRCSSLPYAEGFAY

## TCTTCC
FEV
  binding signal: 2.55 fold enrichment (6-mer frequency, TF over GST control)
ETV5
  binding signal: 2.85 fold enrichment (6-mer frequency, TF over GST control)
HSF1
  binding signal: 1.69 fold enrichment (6-mer frequency, TF over GST control)
SPIC
  binding signal: 2.31 fold enrichment (6-mer frequency, TF over GST control)
ELF4
  binding signal: 2.35 fold enrichment (6-mer frequency, TF over GST control)
ELK4
  binding signal: 2.38 fold enrichment (6-mer frequency, TF over GST control)
ETV2
  binding signal: 2.61 fold enrichment (6-mer frequency, TF over GST control)
ELF3
  binding signal: 2.33 fold enrichment (6-mer frequency, TF over GST control)
CRX
  binding signal: 1.34 fold enrichment (6-mer frequency, TF over GST control)
ETV1
  binding signal: 2.62 fold enrichment (6-mer frequency, TF over GST control)
ERF
  binding signal: 2.26 fold enrichment (6-mer frequency, TF over GST control)
ETV3L
  binding signal: 2.66 fold enrichment (6-mer frequency, TF over GST control)
ETS2
  binding signal: 2.8 fold enrichment (6-mer frequency, TF over GST control)
SPDEF
  binding signal: 2.45 fold enrichment (6-mer frequency, TF over GST control)
ETV7
  binding signal: 2.35 fold enrichment (6-mer frequency, TF over GST control)
ELF5
  binding signal: 4.14 fold enrichment (6-mer frequency, TF over GST control)
ETV3
  binding signal: 2.74 fold enrichment (6-mer frequency, TF over GST control)
ETV6
  binding signal: 2.8 fold enrichment (6-mer frequency, TF over GST control)
